About 870 (72%) of roughly 1,200 compounds were called active. Roughly 3% stayed inconclusive and do not appear here.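 Rule for the calls: active = every test run fits a falling curve whose half-maximal concentration is at most twice the top valid dose; inconclusive = runs disagree, or flat 30 to 70% inhibition, or poor fit; inactive = every run inactive: flat, rising or weaker potency.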 So high a share suggests a set chosen from earlier hits. Only a sample is shown. Measured potencies and affinities stand elsewhere.
experiment: ZM109 Env clade C HIV-1 fusion inhibitors, dose response, HeLa effector, CEM target cells, luciferase, cherry-pick (AID 652058); conditions: HeLa Env/CEM cell fusion, 16-24 h; series mostly up to 35 µM

Activity change, negative = inhibition, inactive:
Cc1[nH]c2ccccc2c1/C=N\NC(=O)c1ccccc1Cl
COc1ccc(CCNC(=O)C2CCCN(Cc3nc(-c4cccc(Cl)c4)oc3C)C2)cc1OC (centres undefined)
O=C(NCc1cccc(F)c1)[C@@H]1[C@@H](CO)[C@@H]2Cn3c(ccc(-c4cccnc4)c3=O)[C@H]1N2CC1CC1
CCCNC(=O)N1[C@H](C#N)[C@H](c2ccc(-c3cccc(OC)c3)cc2)[C@@H]1CO
N#C[C@@H]1[C@H](c2ccc(-c3ccccc3F)cc2)[C@@H](CO)N1C(=O)Cc1ccccc1
S=c1nc[nH]c2c1[nH]c1ccc(Cl)cc12
Cc1cc(C(=O)CN2C(=O)c3ccccc3S2(=O)=O)c(C)n1C(C)C
Cc1onc(-c2ccccc2)c1C(=O)Nc1ccc(Br)cc1Cl
Cc1onc(-c2ccccc2)c1C(=O)NC(=S)NNC(=O)c1ccc(O)cc1
CO[C@H]1CN(C)C(=O)c2cc(NC(=O)C3CCOCC3)ccc2OC[C@H](C)N(Cc2nccs2)C[C@H]1C
CO[C@@H]1CN(C)C(=O)c2ccc(NS(C)(=O)=O)cc2OC[C@@H](C)N(C(=O)C2CCCCC2)C[C@H]1C
CO[C@@H]1CN(C)C(=O)c2cc(NS(=O)(=O)c3ccc(C)cc3)ccc2OC[C@H](C)N(C(=O)NC(C)C)C[C@@H]1C
CCS(=O)(=O)Nc1ccc2c(c1)C(=O)N(C)C[C@H](OC)[C@@H](C)CN(C(=O)C1CCC1)[C@H](C)CO2
COc1ccc(S(=O)(=O)NC[C@@H]2CC[C@H]3[C@H](CN3Cc3cc(F)ccc3F)O2)cc1
CCCC(=O)Nc1ccc2c(c1)OC[C@@H](C)N(C(=O)CN(C)C)C[C@H](C)[C@@H](OC)CN(C)C2=O
CCCC(=O)Nc1ccc2c(c1)C(=O)N(C)C[C@@H](OC)[C@@H](C)CN(Cc1nccs1)[C@@H](C)CO2
CCC(=O)Nc1ccc2c(c1)C(=O)N(C)C[C@@H](OC)[C@H](C)CN(C(=O)CC)[C@@H](C)CO2
Clc1ccc2c(c1)C1=C(C(c3ccncc3)O2)C(c2ccc(Br)cc2)n2ncnc2N1 (centres undefined)
COc1ccc(CC(=O)Nc2cccc(S(=O)(=O)N3CCCCCC3)c2)cc1OC
CC1CCCC(C)N1CCCNC(=O)c1nn(C)c2c1CSc1ccccc1-2 (centres undefined)
CN1C(=O)C2(c3ccccc31)N(C)CC(c1ccccc1)C21SC(=S)N(Cc2ccco2)C1=O (centres undefined)
O=C(Nc1ccc(S(=O)(=O)N2CCCC2)cc1)c1ccc(CN2CCOCC2)cc1
CCN(CC)c1ccc(/C=N/N2C(C)CCCC2C)c(O)c1 (centres undefined)
Nc1nonc1C(=O)NCCNCc1cc(Br)ccc1OCc1ccccc1F
Cn1c(SCc2nc(-c3ccc(Cl)cc3)no2)nnc1-c1cccs1
Cc1ccc(COC(=O)c2cc(S(=O)(=O)N3CCCCC3)ccc2N2CCOCC2)cc1
O=C(COC(=O)c1cc(S(=O)(=O)N2CCOCC2)ccc1O)NCc1ccc2c(c1)OCO2
CCNC1CCC(Nc2ccnc3cc(Cl)ccc23)CC1 (centres undefined)
CCC(C)NS(=O)(=O)c1ccc(S(=O)(=O)N2CCCC3(CCCCC3)C2)cc1 (centres undefined)
CC(=O)Nc1ccc(NC(=O)CN(c2ccc(C34CC5CC(CC(C5)C3)C4)cc2)S(C)(=O)=O)cc1
CC(CCc1ccco1)NC(=O)CCc1nnc2ccc(NCc3ccccc3Cl)nn12 (centres undefined)
CCOc1ccccc1CNc1ncnc2ccc(-c3c(C)noc3C)cc12
OCC[C@@H]1C[C@@H](O)[C@H](O)[C@]2(OCc3ccccc32)O1
Cc1ccc2c(c1)c1c3n2CCN(CCC#N)C3CCC1 (centres undefined)
COc1ccccc1S(=O)(=O)n1cc(Cc2ccccc2)c(N)n1
COc1ccc(C(O)c2nc3ccccc3n2C)cc1OC (centres undefined)
C=CCNc1nc2c(c(=O)n(C)c(=O)n2C)n1CCCCCC
CCc1nc2ccccc2c(C(=O)OCC(=O)Nc2cccc(S(=O)(=O)N3CCOCC3)c2)c1C
COc1ccc(/C(C)=N/NC(=O)c2cccc(S(=O)(=O)N3CCCC3)c2)c(O)c1
CCCCCn1c(C(C)NC(=O)CCC)nc2ccccc21 (centres undefined)
Cc1cc2c3c(c1)C1(SCC(=O)N1c1ccc(F)cc1)C(=O)N3C(C)(C)CC2C (centres undefined)
Nc1cc2c(cc1Br)[nH]c(=O)c1ccccc12
CCc1nnc(NC(=O)[C@@H](NC(=O)c2cccc(S(=O)(=O)N(CC)CC)c2)C(C)C)s1
COc1ccc(N2CCN(C(=O)C3CCC(Cn4c(=S)[nH]c5ccccc5c4=O)CC3)CC2)cc1 (centres undefined)
Fc1ccc(-n2nnnc2-c2cnc(-c3cccs3)nc2C(F)(F)F)cc1
O=C(N/N=C/c1ccc(-n2ccnc2)cc1)c1cccs1
Cc1ccc2c(c1)c1c3n2CCN(CC(N)=O)C3CCC1 (centres undefined)
COc1ccc2[nH]c3c(N4CCC(O)(c5cccc(C(F)(F)F)c5)CC4)ncnc3c2c1
CCOC(=O)C(C)Oc1cccc2c(=O)n(CC(=O)NCCc3ccc(OC)c(OC)c3)ccc12 (centres undefined)
CC1(C(=O)NCc2ccc3c(c2)OCO3)CCN1Cc1csc2ccccc12 (centres undefined)
COc1ccc(NS(=O)(=O)c2cccc(C(=O)NNC(=O)CNC(=O)c3ccc(C)cc3)c2)cc1
COc1ccc(NS(=O)(=O)c2ccc3c(c2)OCCO3)cc1OC
O=C(Cc1ccc(Cl)cc1Cl)Nc1ccncc1
COc1ccc(/C=C/c2nc(S(=O)(=O)c3ccccc3)c(NCCCN(C)C)o2)cc1OC
COC(=O)c1ccc(NC(=O)c2ccc(CN3CCOCC3)cc2)cc1
Nc1ccn([C@@H]2O[C@H](C(=O)NCc3ccc4c(c3)OCO4)[C@@H](O)[C@H]2O)c(=O)n1
CC(C)CC#Cc1ccc2c(c1)O[C@@H](CN(C)S(=O)(=O)c1ccc(F)cc1)[C@H](C)CN([C@@H](C)CO)S2(=O)=O
Cc1cc2ncn(S(=O)(=O)N3CCCCC3)c2cc1C
CCN1CCN(S(=O)(=O)c2ccc(Cl)c(C(=O)Nc3ccccc3N3CCCC3)c2)CC1
